# Screening data (PubChem)
# TRHR PAM: allosteric enhancers of human TRH receptor | P34981 | TRHR cells, fluo-8 calcium fluorescence, EC20 TRH enhancement | enhancement, % at 2 µM | 360,000 tested, 0.66% active; in the data active = enhancement above about 30%; note: 0% is about no effect
#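 Enhancer read-out: after compound pinning and an initial kinetic agonist-mode read, an EC20 of TRH (10 nM final) was injected and fluo-8 calcium signal (Ex 480/Em 530) followed at 1 s/cycle for 100 cycles in TRHR-expressing cells.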
# TRHR agonist: agonists of human TRH receptor | P34981 | TRHR cells, calcium flux fluo-8, FDSS agonist mode | activation, % at 2 µM | 360,000 tested, 0.18% active; note: 0% is about no effect
#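 Fluo-8-loaded TRHR cells; 10 s baseline, compound added, kinetic Ca2+ fluorescence read 1/s, agonist mode.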
# D1 antagonist: blocks dopamine activation of the human D1 receptor; HEK293 TREx D1 cells, calcium flux, dopamine EC80; stronger effect = lower value; activity change, negative = inhibition, % at 10 µM; 360,000 tested, 3.2% active; in the data active = activity change below about -30%; note: % is set by controls: 0 for no effect and ±100 for the full control effect
#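 Compound effects on dopamine-evoked calcium signalling were measured in tetracycline-induced HEK293 Trex D1 cells. Dopamine at EC80 followed a 180 s compound pre-read, and fluorescence was tracked kinetically for 180 s more.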
# D1 ag: agonists of human D1 dopamine receptor; P21728; HEK293 T-REx D1 cells, calcium flux, agonist mode; activation, % at 2 µM; 360,000 tested, 1% active; AID 504660; note: 0% is about no effect
#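 Tetracycline-induced HEK293 TREx D1 cells, force-coupled to calcium signalling, were dye-loaded with a no-wash calcium kit. Compound was pin-added after a 10 s baseline. Fluorescence was read kinetically at 1 cycle/s for 180 s, with calcium rises flagged as agonism.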
# USP1 inh: USP1/UAF1 (human) deubiquitinase inhibition | Potency, µM (doses to about 57.1 µM), for inactives: top-dose activity change, negative = inhibition, hits mostly inhibitors | AID 743255 | 390,000 tested, 0.23% active | recombinant USP1/UAF1, Ub-Rhodamine cleavage fluorescence; active = well fitted inhibition curve with a large enough effect; inconclusive = small, poorly fitted or top-dose-only effect; inactive = no such curve, though single readings can be large or run the other way; note: potency is the fitted concentration of half-maximal effect; % is set by controls: 0 for no effect and ±100 for the full control effect; nearly all actives have a fitted effect of over 60% in size
# Target sequence (O94782 whole entry, looked up): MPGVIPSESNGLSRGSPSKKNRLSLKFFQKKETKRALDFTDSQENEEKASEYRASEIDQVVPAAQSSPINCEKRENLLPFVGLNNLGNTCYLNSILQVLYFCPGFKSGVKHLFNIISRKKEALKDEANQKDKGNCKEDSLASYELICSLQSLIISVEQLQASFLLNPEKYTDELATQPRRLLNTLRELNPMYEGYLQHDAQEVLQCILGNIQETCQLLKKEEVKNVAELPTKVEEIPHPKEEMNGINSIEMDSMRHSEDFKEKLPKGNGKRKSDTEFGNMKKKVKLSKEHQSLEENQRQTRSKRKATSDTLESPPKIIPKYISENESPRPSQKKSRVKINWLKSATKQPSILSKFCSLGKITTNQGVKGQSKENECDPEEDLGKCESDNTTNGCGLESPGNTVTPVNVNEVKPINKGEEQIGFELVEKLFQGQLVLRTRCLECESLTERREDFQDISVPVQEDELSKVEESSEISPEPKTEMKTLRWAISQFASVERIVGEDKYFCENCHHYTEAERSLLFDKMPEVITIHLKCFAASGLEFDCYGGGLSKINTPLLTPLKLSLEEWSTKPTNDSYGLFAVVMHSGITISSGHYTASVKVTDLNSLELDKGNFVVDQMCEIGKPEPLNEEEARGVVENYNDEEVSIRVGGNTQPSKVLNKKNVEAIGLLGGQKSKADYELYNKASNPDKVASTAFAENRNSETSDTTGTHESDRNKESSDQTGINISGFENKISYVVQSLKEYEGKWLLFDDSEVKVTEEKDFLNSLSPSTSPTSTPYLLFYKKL
#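 In this screen, compounds sit with the deubiquitinase complex (1nM) for 15 min at room temperature before Ub-Rho is added at 150nM final. Fluorescence rise is then followed for 6 reads every 60 seconds.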
# D1 PAM: enhances dopamine response at the human D1 receptor | P21728 | 360,000 tested, 0.036% active | HEK293 TREx D1 cells, calcium flux, dopamine EC20 potentiation | potentiation, % at 10 µM; in the data active = potentiation above about 30%; note: 0% is about no effect
# Active calls of the source: *; ? = inconclusive; . = not tested or not shown; ! = a repeat was not active. Sampled rows, rich in hits. Any-hit rate of the full collection: about 4.4%. Cut-off read from the data, not from the text of the source, unless noted: active = activation above about 30%; inactive = the rest.
SMILES,TRHR PAM,TRHR agonist,D1 antagonist,D1 ag,USP1 inh,D1 PAM
Fc1ccccc1CSc1nnnn1-c1ccc2c(c1)OCO2,-4,0,-35*,9,-16%,-4
CCN1CCN(c2cc(N3CCN(C(=O)c4ccco4)CC3)c3c4c(onc24)-c2ccccc2C3=O)CC1,-5,0,6,0,?,-1
CCOC(=O)Cn1c(=O)n(CC2CCCO2)c2nc(-c3ccc(C)cc3)nc(C(N)=O)c21 (configuration not stated),1,-1,12,6,-26%,0
S=C(NCc1ccncc1)Nc1ccc(Cl)c(Cl)c1,-3,2,-36*,23,-18%,-12
Cc1cc(O)c(CN2CCN(c3ccccc3)CC2)c2oc(=O)cc(C)c12,-1,0,7,1,-28%,-1
COc1cc(C(C)=O)ccc1OCC(O)CN1CCN(S(=O)(=O)c2ccccc2)CC1 (configuration not stated),-5,0,-31*,0,-24%,0
COc1cc2c(cc1OC)C(COc1ccc3c(C)cc(=O)oc3c1)N(C(=O)c1cccc(C)c1)CC2 (configuration not stated),-2,0,-4,0,-2%,0
O=C(O)c1ccccc1-c1ccc(/C=C2\SC(=O)N(c3ccccc3)C2=O)o1,10,2,-7,4,-16%,3
COc1ccc(CNC(=O)c2cc3ccccn3n2)c(OC)c1,0,0,-17,4,-15%,-1
COc1ccc(Nc2nc(-c3c[nH]c4ccccc34)cs2)cc1,7,1,-39*,3,-6%,-1
CCc1ccc(NC(=O)CSc2nnc(-c3cc4occc4n3C)n2-c2ccccc2C)cc1,2,0,2,1,?,-2
COc1ccc(/C(C)=N\NC(=O)CSc2nnc(C)s2)cc1,-3,0,9,1,-4%,-4
O=C(CS(=O)c1cccc(C(F)(F)F)c1)Nc1ccccc1Cl (configuration not stated),7,1,-47*,4,-11%,-8
CCCOC(=O)c1ccc(NC(=O)/C=C/c2cccs2)cc1,-3,3,-43*,8,-12%,-2
COc1cccc(N2C(=O)C(CC(=O)Nc3cccc(F)c3)N(C(C)C)C2=O)c1 (configuration not stated),-7,0,3,1,11%,-2
CC(=O)Nc1ccc(C(=O)/C=C/c2ccco2)cc1,-3,0,-77*,3,-16%,-5
O=C(/C=C/c1ccc2c(c1)OCO2)NCCSCc1cccc(Cl)c1,-6,2,-31*,6,-15%,-10
O=S(=O)(c1c(F)cccc1F)N1CCN(S(=O)(=O)c2c(F)cccc2F)CC1,3,0,-30*,1,.,0
CCn1c(CC2C(=O)N(C)c3ccccc32)nc2ccccc2c1=O (configuration not stated),4,1,-6,0,-20%,0
COC(=O)c1ccc(NC(=O)C2CCN(c3ncnc4c3nc3n4CCCCC3)CC2)cc1,-1,-1,0,0,-5%,0
CN1CCN(CCCOc2ccc(-c3ccccc3)cc2)CC1,-3,1,-33*,18,0%,-1
COCCC(=O)N1CCC(Oc2ccc(C(=O)N3CCCC(OC)C3)cc2)CC1 (configuration not stated),-1,0,-35*,2,0%,-5
O=C(CSc1nc2c(oc3ccccc32)c(=O)[nH]1)Nc1cccc(Cl)c1,21,0,-12,5,-2%,-4
Cc1cc(C)cc(C(=O)Nc2nnc(SCC(=O)NCC3CCCO3)s2)c1 (configuration not stated),-9,0,-1,0,-8%,-3
CCOCCCn1cc(C(=O)c2cc(Br)ccc2O)cc(C#N)c1=O,5,0,-36*,21,-4%,-10
SMILES,TRHR PAM,TRHR agonist,D1 antagonist,D1 ag,USP1 inh,D1 PAM
COc1ccc(NC(=O)C2=CC(c3ccc(OC)cc3)=NS(=O)(=O)N2C)cc1,1,0,-1,6,-17%,1
CN1NC(=O)CC1c1ccccc1 (configuration not stated),.,.,.,.,2%,.
COc1ccc(NC(=O)CCC(=O)OCc2ccc(C(=O)Oc3ccc(Cl)cc3)cc2)cc1,0,1,-31*,3,-7%,-6
CC(=O)c1cccc(NC(=O)COC(=O)c2ccc(S(C)(=O)=O)c([N+](=O)[O-])c2)c1,-3,0,-34*,2,-5%,0
CCN1CCN(c2ccc(NC(=O)c3ccc(Cl)c(S(=O)(=O)N4CCCC4)c3)cc2)CC1,4,0,-25,-1,-26%,-18
COC(=O)c1ccc(NC(=S)N2CCN(Cc3ccccc3)CC2)cc1,-2,0,-43*,17,-12%,-6
Cc1cccc(C)c1NC(=O)c1cc(S(=O)(=O)N2CCc3ccccc32)cn1C,1,0,-47*,10,-9%,-16
Cc1ccc(NC(=O)c2cccc(NC(=O)N3CCSc4ncccc43)c2)cc1Cl,2,-1,4,2,-28%,-2
COCCNC(=O)CN1C(=O)c2cccnc2Oc2ccc(Cl)cc21,13,0,6,-1,0%,5
Cc1cccc(C(=O)OCc2cc(=O)n3nc(C4CC4)sc3n2)c1,9,1,-31*,8,-20%,-7
Cc1onc(-c2c(F)cccc2Cl)c1C(=O)c1ccc(F)cc1,-8,0,-55*,8,-9%,0
O=C(Cn1c(S(=O)(=O)Cc2ccccc2)nc2ccccc21)N1CCCCC1,9,-1,-35*,4,-17%,.
Cc1ccc(-c2c(C#N)c(N)nc3c2CCCCC3)o1,9,0,-48*,3,-12%,2
O=C(Nc1cccc(Cl)c1Cl)c1cc(S(=O)(=O)N2CCC3(CC2)OCCO3)ccc1F,-10,0,-4,-1,3%,1
O=C(NCc1cccc(C(F)(F)F)c1)c1cccc2c1C(=O)c1ccc(N3CCC(Cc4ccccc4)CC3)cc1S2(=O)=O,.,.,.,.,25µM*,.
Cc1ccc(C(=O)NCCCNC(=O)COc2ccc(Cl)c(C)c2)cn1,-1,1,-40*,5,-1%,-2
COc1cc(-c2noc(C)c2-c2ccc3[nH]ccc3c2)cc(OC)c1OC,1,-1,-18,7,11%,4
Cc1ccc(S(=O)(=O)/N=C2\C=C(Nc3ccc(O)cc3)C(=O)c3ccccc32)cc1,.,.,.,.,11µM*,.
O=C(N/N=C/c1c[nH]c2ccccc12)c1ccccc1,-4,0,-16,4,-19%,-1
